Test results taken from PubChem BioAssay (NCATS).
Results filed as inconclusive are left out. The source made the active and inactive calls. Unless noted, the call rests on the fitted dose curve; in most records, active means well fitted curve in the direction sought with a large enough effect; inconclusive means small, poorly fitted or top-dose-only effect, or another doubt; inactive means no such curve, though single readings can be large; an effect the other way counts as inactive or inconclusive.

Assays:
[1] = molecular target: Mitogen-activated protein kinase 10 (Mus musculus) (UniProt Q61831); test: JNK3 AlphaScreen Assay (AID 530; active means well fitted curve in either direction with a large enough effect, not every such curve was filed as active;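 further: kinase came from lysate of stimulated human HepG2 cells; signal reports phosphorylation of biotinylated GST-cJun 1-79 at Ser73 with 10 µM ATP; on the % scale 0 is the no-effect control and ±100 the full control effect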)
Method in brief: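 HepG2 lysate (IL-1b/TNFa pre-activated) + biotin-GST-cJun 1-79 + anti-pSer73 cJun; cpd titration, 15 min RT; ATP 10 uM start; Tris pH 7.6, MgCl2, DTT, vanadate; beads in EDTA buffer; AlphaScreen.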

[2] = Cell Viability - HUV-EC-C (AID 542); further: on the % scale 0 is the no-effect control and ±100 the full control effect; nearly all actives have a fitted effect of over 35% in size
Method in brief: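 Luminescent ATP read-out (CellTiter-Glo, 20 min room temperature) after 40 hr compound treatment of HUV-EC-C cells at 37 °C. Concentration-response data fitted with the standard Hill equation to give AC50; tamoxifen and doxorubicin served as positive controls.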

[3] = Cell Viability - Renal Proximal Tubule (AID 545); further: nearly all actives have a fitted effect of over 40% in size
Method in brief: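 In this qHTS format, normal rat kidney-derived proximal tubule cells in complete culture medium receive compound titrations, then sit 40 hours at 37 °C before luciferase-based ATP quantitation; potency is reported as AC50 from concentration-response curves.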

[4] = Cellular Toxicity (caspase-3) HepG2 (AID 654);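 further: cells exposed to compound for 16 hours before reading; 0% = DMSO alone and 100% = caspase signal from 100 µM tamoxifen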
Method in brief: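 Luminescent Caspase-Glo 3/7 readout after 16 hr compound exposure of human hepatocellular carcinoma HepG2 cells at 37 °C; qHTS concentration-response, normalized DMSO = 0%, 100 uM tamoxifen = 100%; AC50 by standard Hill equation.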

[5] = Cellular Toxicity (caspase-3) Jurkat (AID 655); details: Jurkat caspase-3 activation, luminescence; caspase-3 activation: at 92.2 µM (top of the series), DMSO = 0%, tamoxifen = 100%;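 further: cells exposed to compound for 16 h at 37 °C before reading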
Method in brief: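 qHTS in human Jurkat T-cell leukemia line: 16 hr compound treatment at 37 °C, caspase-3/7 activity measured by Caspase-Glo luminescence. AC50 derived from Hill equation.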

[6] = Cellular Toxicity (caspase-3) NIH 3T3 (AID 666);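 further: 0% = DMSO basal and 100% = 100 µM tamoxifen stimulation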
Method in brief: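 NIH 3T3, 1000 cells/well, 5 hr settle then 16 hr compound at 37°C; Caspase-Glo 3/7, 20 min RT, luminescence. DMSO = basal, 100 uM tamoxifen = 100%. Hill-equation AC50, qHTS.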

[7] = Cellular Toxicity (caspase-3) Renal Proximal Tubule (AID 667);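 further: cells exposed to compound for 16 hours at 37 °C before detection; 0% = DMSO basal and 100% = 10 µM staurosporine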
Method in brief: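 Caspase-Glo 3/7 read-out, rat primary kidney proximal tubule cells. Compound exposure 16 h, 37 °C; detection after 1 h at RT. Activity scaled to DMSO and 10 uM staurosporine.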

[8] = MultiTox-Fluor Cytotoxicity Assay - LYMP1-001 - Dead Cells (AID 946);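 further: 0% = DMSO and 100% = tetraoctylammonium bromide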
Method in brief: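 AC50 from Hill fit of concentration-response; data normalized to DMSO (basal) and 15 uM tetraoctylammonium bromide (100%). LYMP1-001 lymphoblastoid cells, 2500/well, 16 hr compound at 37 C; dead-cell protease fluorescence, Ex/Em 485/520.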

[9] = MultiTox-Fluor Cytotoxicity Assay - LYMP1-001 - Live Cells (AID 947);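 further: 0% = DMSO only and full inhibition = tetraoctylammonium bromide control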
[10] = MultiTox-Fluor Cytotoxicity Assay - LYMP1-002 - Live Cells (AID 955);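 further: cells exposed to compound for 16 hours; on the % scale 0 is the no-effect control and ±100 the full control effect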
Method in brief: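 LYMP1-002 lymphoblastoid cells; 2500 cells/well; 16 hr compound exposure, 37 C; MultiTox-Fluor reagent 60 min RT; live-cell fluorescence Ex/Em=405/510; qHTS concentration-response, Hill-equation AC50; tetraoctylammonium bromide positive control.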

[11] = Cell Viability - LYMP2-011 (AID 969);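 further: cells exposed to compound for 24 hours; 0% = DMSO only and full inhibition = 92 µM tetraoctylammonium bromide; nearly all actives have a fitted effect of over 60% in size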
Method in brief: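 Luminescent ATP read-out (CellTiter-Glo, 30 min RT) after 24 hr compound exposure at 37 C in human lymphoblastoid cells, 2500 cells/well. Decreasing ATP indicates cytotoxicity; AC50 from standard Hill fit.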

[12] = Cell Viability - LYMP2-019 (AID 973);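 further: 0% = DMSO alone and full effect = 92 µM tetraoctylammonium bromide; nearly all actives have a fitted effect of over 55% in size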
Method in brief: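 qHTS, 1536-well; 2500 cells/well; 5 hr pre-incubation, 24 hr compound exposure, 37 C; CellTiter-Glo added, 30 min RT; luminescence read; AC50 via standard Hill equation.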

[13] = Cell Viability - LYMP2-023 (AID 975);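 further: cellular ATP measured by luciferase luminescence as viability proxy; cells exposed to compound for 24 hours at 37 °C; plate controls were DMSO only for no effect and 92 µM tetraoctylammonium bromide control for full effect; nearly all actives have a fitted effect of over 55% in size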
Method in brief: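 CellTiter-Glo luminescence after 30 min at room temperature; decrease in intracellular ATP reflects toxicity. Cells: human lymphoblastoid line, 2500/well, 24 hr compound exposure at 37 C. AC50 fitted to standard Hill equation from concentration-response.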

[14] = Cell Viability - LYMP2-002 (AID 977);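 further: plate controls were DMSO only for no effect and 92 µM tetraoctylammonium bromide for full effect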
Method in brief: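 Human lymphoblastoid cells, 2500/well, complete medium; 5 h 37 C settle; compound 24 h 37 C; CellTiter-Glo, 30 min RT; luminescence. Decrease in ATP = cytotoxicity; AC50 via Hill equation.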

[15] = Cell Viability - LYMP2-026 (AID 989); further: on the % scale 0 is the no-effect control and ±100 the full control effect; nearly all actives have a fitted effect of over 50% in size
Method in brief: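 qHTS cytotoxicity: 2500 cells/well, 5 hr 37 C, compound 24 hr 37 C, CellTiter-Glo 30 min RT, luminescence. Tetraoctylammonium bromide positive control. AC50 via standard Hill fit.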

[16] = Cell Viability - LYMP1-002 - Assay at 24 hr (AID 993); further: on the % scale 0 is the no-effect control and ±100 the full control effect
Method in brief: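 CellTiter-Glo luminescence (intracellular ATP) after 24 h compound exposure, 37 C, in LYMP1-002 human lymphoblastoid cells; decreased ATP taken as cytotoxicity. AC50 from standard Hill fit of concentration-response curves.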

[17] = molecular target: Peroxisome proliferator-activated receptor gamma (Homo sapiens) (UniProt P37231); test: qHTS assay for small molecule agonists of peroxisome proliferator-activated receptor gamma signaling (AID 588536; active means well fitted curve in the direction sought with a large enough effect in the signal ratio, with a control signal flat, not every such curve was filed as active; the % refers to the signal ratio;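 further: 0% = DMSO basal wells and 100% = rosiglitazone at 2 µM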)
Peroxisome proliferator-activated receptor gamma (Homo sapiens), sequence (P37231 whole entry, looked up): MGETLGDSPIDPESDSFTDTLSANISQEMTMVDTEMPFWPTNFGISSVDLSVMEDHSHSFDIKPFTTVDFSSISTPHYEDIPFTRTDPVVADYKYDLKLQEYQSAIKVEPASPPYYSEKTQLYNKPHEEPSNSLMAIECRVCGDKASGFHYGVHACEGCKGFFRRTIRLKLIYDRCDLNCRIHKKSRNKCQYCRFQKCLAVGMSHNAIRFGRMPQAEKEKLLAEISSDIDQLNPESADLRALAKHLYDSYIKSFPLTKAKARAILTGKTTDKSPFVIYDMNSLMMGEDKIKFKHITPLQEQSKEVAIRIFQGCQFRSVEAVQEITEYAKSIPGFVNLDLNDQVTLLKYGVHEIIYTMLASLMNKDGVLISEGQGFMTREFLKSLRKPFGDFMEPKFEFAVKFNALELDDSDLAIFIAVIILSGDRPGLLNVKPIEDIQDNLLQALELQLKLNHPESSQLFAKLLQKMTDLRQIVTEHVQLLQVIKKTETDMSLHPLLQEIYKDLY
Method in brief: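 Compound treatment: 16 h, 37 C, HEK293 GeneBLAzer cells. Detection: CCF4, 2 h RT. Values: Hill-fit EC50, efficacy as % of 2 uM rosiglitazone.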

[18] = molecular target: Vitamin D3 receptor (Homo sapiens) (UniProt P11473); test: qHTS assay for small molecule agonists of vitamin D receptor signaling (AID 588543; calls by dose curve;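 further: 0% = DMSO basal and 100% = reference agonist control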)
Vitamin D3 receptor (Homo sapiens), sequence (P11473 whole entry, looked up): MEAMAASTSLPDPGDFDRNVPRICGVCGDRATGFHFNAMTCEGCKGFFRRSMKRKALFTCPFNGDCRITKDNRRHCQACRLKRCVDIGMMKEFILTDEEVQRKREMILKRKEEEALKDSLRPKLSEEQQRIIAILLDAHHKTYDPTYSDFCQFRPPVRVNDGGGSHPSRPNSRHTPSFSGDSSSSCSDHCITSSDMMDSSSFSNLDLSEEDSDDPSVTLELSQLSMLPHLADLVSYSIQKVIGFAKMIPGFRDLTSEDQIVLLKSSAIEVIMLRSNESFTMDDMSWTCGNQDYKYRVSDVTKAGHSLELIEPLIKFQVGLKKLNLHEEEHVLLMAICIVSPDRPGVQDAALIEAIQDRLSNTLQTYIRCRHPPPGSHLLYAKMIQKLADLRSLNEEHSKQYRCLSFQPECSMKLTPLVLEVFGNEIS
Method in brief: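 Measured: β-lactamase reporter activity (CCF4, 405 nm excitation, 460/530 nm emission) in HEK293T VDR-UAS-bla cells after 16 h compound exposure at 37 °C. Normalization against 50 nM 1α,25-dihydroxyvitamin D3 and DMSO; Hill-fit EC50.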

[19] = qHTS assay for small molecule disruptors of the mitochondrial membrane potential - 5 hr assay (AID 651755; calls by dose curve; further: on the % scale 0 is the no-effect control and ±100 the full control effect; nearly all actives have a fitted effect of over 40% in size)
Method in brief: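 Read-out: ratiometric Mito-MPS fluorescence, green monomer (ex 490/em 535) vs red mitochondrial aggregate (ex 540/em 590). HepG2 cells treated 5 hr at 37C before 30 min dye loading.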

[20] = Cell Viability - LYMP2-009 (AID 968);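 further: 0% = DMSO alone and the full-kill end = tetraoctylammonium bromide at 92 µM; nearly all actives have a fitted effect of over 55% in size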

CCNCC
inactive: Potency [1] | Potency [2] | outcome [3] | outcome [4] | caspase-3 activation [5] 0.736% | Potency [6] | outcome [7] | outcome [8] | outcome [9] | outcome [10] | Potency [11] | Potency [12] | Potency [13] | Potency [14] | Potency [15] | Potency [16] | outcome [17] | outcome [18] | Potency [19]

c1ccc(C2CO2)cc1 (stereo not drawn)
inactive: Potency [1] | Potency [2] | outcome [3] | outcome [4] | caspase-3 activation [5] 1.66% | Potency [6] | outcome [7] | outcome [8] | outcome [9] | Potency [20] | Potency [12] | Potency [13] | Potency [14] | Potency [15] | Potency [16] | outcome [17] | outcome [18] | Potency [19]

Cc1ccc(N)cc1C
inactive: Potency [1] | Potency [2] | outcome [3] | outcome [4] | caspase-3 activation [5] 0.158% | Potency [6] | outcome [7] | outcome [8] | outcome [9] | outcome [10] | Potency [20] | Potency [11] | Potency [12] | Potency [13] | Potency [14] | Potency [16] | outcome [17] | outcome [18] | Potency [19]

Cc1coc2c1CCC(C)C2 (stereo not drawn)
inactive: Potency [1] | Potency [2] | outcome [3] | Potency [6] | outcome [9] | outcome [10] | Potency [20] | Potency [11] | Potency [12] | Potency [13] | Potency [14] | Potency [15] | Potency [16] | outcome [18] | Potency [19]

Cc1cccc(C)c1N
inactive: Potency [1] | outcome [3] | outcome [4] | caspase-3 activation [5] -0.00153% | Potency [6] | outcome [7] | outcome [9] | Potency [20] | Potency [11] | Potency [13] | Potency [14] | Potency [15] | Potency [16] | outcome [17] | Potency [19]

C=C(Cl)CCl
inactive: Potency [1] | outcome [4] | caspase-3 activation [5] 1.48% | Potency [6] | outcome [7] | outcome [8] | outcome [9] | outcome [10] | Potency [11] | Potency [12] | Potency [13] | Potency [14] | Potency [16] | outcome [17] | outcome [18] | Potency [19]

CC(C)OC(=O)Cc1ccccc1
inactive: Potency [1] | outcome [3] | outcome [4] | Potency [6] | outcome [7] | outcome [8] | outcome [9] | outcome [10] | Potency [20] | Potency [11] | Potency [13] | Potency [14] | outcome [17] | outcome [18] | Potency [19]

CC(Cl)(Cl)Cl
inactive: Potency [1] | Potency [2] | outcome [3] | outcome [4] | caspase-3 activation [5] -0.991% | Potency [6] | outcome [7] | outcome [8] | outcome [9] | outcome [10] | Potency [20] | Potency [11] | Potency [12] | Potency [13] | Potency [14] | Potency [15] | outcome [17] | outcome [18] | Potency [19]

CC(C)Br
inactive: Potency [1] | Potency [2] | outcome [3] | outcome [4] | caspase-3 activation [5] 0.12% | outcome [7] | outcome [8] | outcome [9] | outcome [10] | Potency [20] | Potency [11] | Potency [12] | Potency [13] | Potency [14] | Potency [15] | Potency [16] | outcome [17] | outcome [18] | Potency [19]

Cc1ccc2c(C)cccc2c1
inactive: Potency [1] | Potency [2] | outcome [3] | outcome [4] | Potency [6] | outcome [7] | outcome [10] | Potency [11] | Potency [12] | Potency [13] | Potency [15] | Potency [16] | outcome [17] | Potency [19]

COc1c(C(C)(C)C)cc([N+](=O)[O-])c(C)c1[N+](=O)[O-]
inactive: Potency [1] | outcome [3] | outcome [4] | caspase-3 activation [5] -1.52% | Potency [6] | outcome [7] | outcome [8] | outcome [9] | outcome [10] | Potency [20] | Potency [11] | Potency [12] | Potency [13] | Potency [14] | Potency [15] | Potency [16] | outcome [17] | outcome [18] | Potency [19]

Nc1ccc(-c2ccccc2)cc1
inactive: Potency [1] | Potency [2] | outcome [3] | outcome [4] | outcome [7] | outcome [8] | outcome [10] | Potency [20] | Potency [11] | Potency [12] | Potency [13] | Potency [14] | Potency [15] | Potency [16] | outcome [18]

CCCN(CCC)c1c([N+](=O)[O-])cc(C(F)(F)F)cc1[N+](=O)[O-]
inactive: Potency [2] | outcome [3] | outcome [4] | caspase-3 activation [5] 2.21% | Potency [6] | outcome [7] | outcome [10] | Potency [11] | Potency [12] | Potency [13] | outcome [17] | outcome [18] | Potency [19]

Clc1ccc(C(Cl)(Cl)Cl)c(Cl)c1
inactive: Potency [1] | Potency [2] | outcome [3] | outcome [4] | caspase-3 activation [5] -1.19% | Potency [6] | outcome [7] | outcome [8] | outcome [10] | Potency [20] | Potency [11] | Potency [12] | Potency [13] | Potency [14] | Potency [15] | Potency [16] | outcome [17] | outcome [18] | Potency [19]

O=[N+]([O-])c1cccc(O)c1
inactive: Potency [1] | Potency [2] | outcome [3] | outcome [4] | caspase-3 activation [5] 1.08% | Potency [6] | outcome [8] | outcome [9] | outcome [10] | Potency [20] | Potency [12] | Potency [13] | Potency [14] | Potency [16] | outcome [17] | outcome [18]

[O-][Cl+2]([O-])O
inactive: Potency [1] | Potency [2] | outcome [3] | outcome [4] | caspase-3 activation [5] -0.446% | Potency [6] | outcome [7] | outcome [8] | outcome [9] | outcome [10] | Potency [11] | Potency [12] | Potency [13] | Potency [14] | Potency [15] | Potency [16] | outcome [17] | outcome [18] | Potency [19]

FC(Cl)(Cl)Cl
inactive: Potency [1] | Potency [2] | outcome [4] | caspase-3 activation [5] -0.152% | Potency [6] | outcome [7] | outcome [8] | outcome [9] | outcome [10] | Potency [20] | Potency [11] | Potency [12] | Potency [13] | Potency [15] | Potency [16] | outcome [17] | outcome [18] | Potency [19]
